Screening results: PubChem BioAssay, The Scripps Research Institute Molecular Screening Center
MITF primary: human MITF inhibition, primary screen; AlphaScreen MITF homodimerization, bead proximity signal; inhibition, % at 2.6 µM; 650,000 tested, 0.91% active; AID 1259374; in the data active = inhibition above about 50%;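 also: 0% = vehicle wells with protein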
Target sequence (O75030 whole entry, looked up): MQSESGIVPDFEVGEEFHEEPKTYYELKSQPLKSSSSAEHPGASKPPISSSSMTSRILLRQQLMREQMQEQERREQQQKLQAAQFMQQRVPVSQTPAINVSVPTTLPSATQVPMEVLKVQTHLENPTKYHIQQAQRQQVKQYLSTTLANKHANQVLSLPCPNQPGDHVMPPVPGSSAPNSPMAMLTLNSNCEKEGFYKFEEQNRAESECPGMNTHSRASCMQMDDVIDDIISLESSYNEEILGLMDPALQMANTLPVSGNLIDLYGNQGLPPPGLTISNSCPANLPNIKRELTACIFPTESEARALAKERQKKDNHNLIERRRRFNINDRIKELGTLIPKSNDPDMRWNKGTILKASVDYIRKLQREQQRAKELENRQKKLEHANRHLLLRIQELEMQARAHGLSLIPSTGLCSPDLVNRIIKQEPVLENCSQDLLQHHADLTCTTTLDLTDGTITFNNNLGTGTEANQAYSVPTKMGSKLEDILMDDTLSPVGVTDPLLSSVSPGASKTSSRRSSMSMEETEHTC
FBW7 act: human FBW7 E3 ligase activation, primary screen | Q969H0 | AlphaScreen FBW7–phospho-cyclin E peptide binding, activator screen | normalized activity (activation), % at 26.1 µM | 650,000 tested, 0.13% active; in the data active = normalized activity above about 1.9%;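 also: purified mutant Fbw7 with reduced substrate affinity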
GPR151 ag: activators of human GPR151; activation, % at 11.2 µM; Q8TDV0; PathHunter beta-arrestin GPR151 cells, luminescence; 650,000 tested, 1% active; in the data active = activation above about 4.9%;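 also: 0% = median of compound wells and 100% = cells with positive control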
TEAD-YAP inh: TEAD-YAP interaction inhibition. HEK-TIYL cells, TEAD-Gal4/YAP UAS-luciferase luminescence. inhibition, % at 9.12 µM. 640,000 tested, 1.4% active. AID 1259422; in the data active = inhibition above about 32%;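 also: 0% = median of test compound wells and 100% = reference inhibitor wells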
Starred values were filed as active, the others as inactive. The list is not random: actives were taken first. Their share in the collection is about 3.4%.

SMILES	MITF primary	FBW7 act	GPR151 ag	TEAD-YAP inh
CC(=O)N(C1=C(N2CCCC2)C(=O)c2ccccc2C1=O)c1ccc(Cl)c(Cl)c1	21	0	-3	14
Cc1cc(C(=O)N/N=C/c2ccccc2O)n[nH]1	28	0	2	-45
COc1ccccc1/C=C/CN1CCN(Cc2ccccc2)C(CCO)C1 (centres undefined)	-3	0	0	-3
CN(C)c1ccc(/C=C(\C#N)c2ccccn2)cc1	13	0	-10	91*
OCCNc1nc(-c2csc3ccccc23)nc2c1ncn2-c1ccsc1	7	0	0	44*
COc1ccc(C(=O)N/N=C/c2ccc(OCC(=O)OC(C)(C)C)cc2)cc1	12	0	0	-54
Cc1cccc(N=C2NC(=O)/C(=C\c3ccc(N(C)C)cc3)S2)c1	6	1	0	42*
COc1cccc(C(=O)CN2CCN(C3c4ccccc4-c4ccccc43)CC2)c1	7	0	1	-13
Clc1ccc(-n2ncc3c(N4CCCCCC4)ncnc32)cc1	-6	0	4	90*
CCc1ccc(-c2cc(C(=O)Nn3cnnc3)c3ccccc3n2)cc1	7	0	-3	82*
O=C(CCCN1CCc2ccccc2C(c2ccccc2)C1)c1ccc(F)cc1 (centres undefined)	-1	0	0	10
COc1cc2cc3c(N)c(C(=O)c4ccccc4)sc3nc2cc1OC	3	0	-1	-23
Cc1cccc2ccc(/C=C/c3ccc(N(C)C)cc3)[n+](C)c12	27	-1	1	93*
CC1(C)C(=O)NCCN1C(=O)c1ccc(C(=O)c2ccccc2)cc1	-16	0	-1	39*
Cc1cccc(NC(=O)CN(c2cccc(Br)c2)S(C)(=O)=O)c1	-1	0	2	1
Nc1ccc(-c2nc3ccc(C(=O)O)cc3s2)cc1	-10	0	-9	75*
CC(C)c1ccc2oc(-c3cccc(N)c3)nc2c1	2	0	-7	65*
COc1ccc2c(c1)CC(C(=O)Nc1ccc(-c3cn[nH]c3)cc1C(=O)NCC#N)CO2 (centres undefined)	-17	20*	-3	5
O=C(NCC1CCCN(Cc2ccncc2)C1)C1(c2ccc(Cl)cc2)CC1 (centres undefined)	-4	0	1	10
CC(C)[C@@H](CO)Nc1ccc2ncc(-c3ccsc3)n2n1	0	0	0	32*
CCc1nc(-n2nc(C)cc2N)c2c3c(sc2n1)CCC3	-4	0	-2	-4
COc1ccc(CNCc2ccncc2)cc1	15	0	3	11
COc1ccc2c(c1)CC(C(=O)Nc1ccc(-c3cn[nH]c3)cc1OCCC(C)C)CO2 (centres undefined)	-4	0	0	-6
OCCN(CCO)CC(O)COc1ccc(C23CC4CC(CC(C4)C2)C3)cc1 (centres undefined)	4	0	0	56*
COc1cc(C2C=C(c3ccc(Cl)cc3)Nc3ncnn32)cc(OC)c1OC (centres undefined)	12	0	-1	64*
SMILES	MITF primary	FBW7 act	GPR151 ag	TEAD-YAP inh
Cc1ncoc1C(=O)NC1CCCc2c1cnn2-c1ccc(F)cc1F (centres undefined)	6	0	0	45*
O=C(CSc1n[nH]c(=O)n1Cc1ccccc1)Nc1ccc(Br)cc1F	-1	0	3	34*
COc1ccc(-c2cncc(C(=O)NC3CCN(Cc4ccccc4)CC3)c2)cc1	-6	0	-1	-4
Cc1ccc(F)cc1NC(=O)CN1C(=O)C(=O)N(Cc2ccccc2)C1=O	2	0	0	4
CCOc1ccc2nc3sc(C(=O)N4CCCCCC4)c(N)c3cc2c1	11	1	0	0
CCOC(=O)N1CCN(C(=O)CN(c2cc(Cl)ccc2OC)S(=O)(=O)c2ccc(C)cc2)CC1	-13	0	0	6
O=c1c2sc(=S)n(-c3ccccc3)c2nc(SCc2nc3ccccc3[nH]2)n1-c1ccccc1	-7	0	-2	33*
COc1ccc(C2C(C#N)=C(N)Oc3c2sc2ccccc32)c2ccccc12 (centres undefined)	12	0	-1	3
Cc1ccc(NC(=O)c2cn(NC(=O)c3cnccn3)c(=O)c3ccccc23)cc1F	8	-1	1	9
CC(C)(C)C(=O)NCC1Cc2cccc(-c3ccc(S(C)(=O)=O)cc3)c2O1 (centres undefined)	18	0	0	-7
O=c1c2cccc3c2c(nn1Cc1ccccc1Cl)-c1ccccc1-3	3	0	0	3
CCc1c(Cc2[nH]c(C)c(C(C)=O)c2C)[nH]c(C(=O)O)c1C	-146	15*	-2	8
COc1ccc(C2CC(=O)C3=C(C2)NC(C)=C(C(=O)OC2CCCC2)C3c2ccccc2OC)cc1OC (centres undefined)	6	0	0	4
CNC(=O)c1ccccc1Nc1cc(Nc2ccc3c(c2)OCO3)ncc1C(F)(F)F	-7	0	0	41*
COc1cc(C(=O)NN=C2CCC(c3ccccc3)CC2)cc(OC)c1OC (centres undefined)	1	0	0	61*
Nc1ccc2nc(-c3ccc(Cl)cc3)[nH]c2c1	17	1	-4	-54
CC(C)[C@@H](CO)Nc1ccc2ncc(-c3ccc(N)cc3)n2n1	9	17*	-1	31
Cc1nnc(SC(C)C(=O)Nc2ccc3nc(SCC(=O)N4CCc5ccccc54)sc3c2)s1 (centres undefined)	-4	0	-1	35*
COc1ccc(C2CC(=O)C3=C(C2)NC(C)=C(C(=O)OC2CCCC2)C3c2cccc(C)c2)cc1OC (centres undefined)	-34	0	0	47*
CCN(CC)C(=O)CSc1nnc(-c2cnccn2)n1C	12	0	-2	10
CCN1/C(=C2/N=C(c3ccccc3)OC2=O)C=Cc2ccccc21	9	0	1	10
O=C(/C=C/c1ccc(Br)cc1)Nc1ccccn1	11	0	-7	35*
c1ccc(Nc2nc(Nc3ccc(N4CCOCC4)cc3)c3ncn(-c4ccsc4)c3n2)nc1	2	0	1	37*
COc1ccc(/C=C2\C=C(c3ccccc3)N(c3cc(C)ccc3C)C2=O)cc1	-9	0	0	42*
Nc1ccc(-c2nc3ccc(O)cc3[nH]2)cc1	-9	0	-5	77*
O=C1OC(c2ccc(Cl)c([N+](=O)[O-])c2)=N/C1=C\c1cccc(F)c1	-19	2.0*	1	4
Cc1cc(C)n(C(=C(/C(Cl)=C(/Cl)Br)[N+](=O)[O-])n2nc(C)cc2C)n1	14	0	0	42*
C=CCc1ccccc1OCC(O)Cn1c(CO)nc2ccccc21 (centres undefined)	11	0	0	11
Nc1cc(C(=O)OCC(=O)N2CCCCC2)ccc1Cl	-18	0	0	-47
O=C(Nc1ccc(Oc2ccc(Cl)c3ccccc23)c(Cl)c1)c1cc(Cl)ccc1O	6	0	3	1
